In PubChem BioAssay AID1421 (Emory University Molecular Libraries Screening Center, 2008):
Among all 1,300 compounds or so, about 140 (11%) were called active. No rule for the calls is given here. Only a sample is shown. Results with a measured potency or affinity are listed apart.

Biological target: Prostaglandin E2 receptor EP2 subtype (Homo sapiens) (UniProt P43116)
Assay: compounds shifting PGE2 potency at EP2 – cell-based, human EP2, PGE2 EC50 shift, dose response (AID 1421)
Conditions: EP2-expressing cells, PGE2 EC50 shift by compound; at 20 µM

Sequence of Prostaglandin E2 receptor EP2 subtype (Homo sapiens) (P43116 whole entry, looked up): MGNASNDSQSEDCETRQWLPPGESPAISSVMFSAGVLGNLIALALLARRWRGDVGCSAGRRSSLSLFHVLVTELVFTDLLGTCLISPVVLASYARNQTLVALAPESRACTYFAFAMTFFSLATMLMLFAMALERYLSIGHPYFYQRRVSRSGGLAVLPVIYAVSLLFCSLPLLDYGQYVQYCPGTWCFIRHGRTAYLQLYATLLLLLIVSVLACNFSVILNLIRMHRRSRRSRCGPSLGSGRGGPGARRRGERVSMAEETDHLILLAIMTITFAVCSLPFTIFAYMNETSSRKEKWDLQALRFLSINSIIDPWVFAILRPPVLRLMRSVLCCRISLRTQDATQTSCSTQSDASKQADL

PGE2 EC50 with compound, inactive:
CCc1ccccc1NC(=O)/C(=C/c1ccco1)c1ccccc1 0.16 nM
Cc1ccccc1NC(=O)/C(=C/c1ccccc1)c1ccccc1 0.24 nM
O=C(O)COc1cccc(NC(=O)c2ccccc2)c1 1.05 nM
Nc1c(C(=O)NCc2ccco2)c2nc3ccccc3nc2n1CCc1ccccc1 1.38 nM
Nc1c(C(=O)NCc2ccccc2)c2nc3ccccc3nc2n1CCCN1CCOCC1 0.76 nM
CCOC(=O)c1c(NC(=O)c2cccnc2)sc(C)c1C 0.31 nM
CCOC(=O)c1c(NC(=O)c2ccoc2C)sc(C(=O)N(C)C)c1C 0.6 nM
CCCCNCC(=O)Nc1sc(C)c(C)c1C(=O)OCC 0.33 nM
CCOC(=O)c1c(NC(=O)CN2CCCCC2)sc2c1CCN(C(=O)OCC)C2 0.83 nM
Cc1ccccc1-n1c(=O)[nH]c(=O)c2c(N)c(C(=O)c3ccc(Cl)cc3)sc21 0.74 nM
S=c1[nH]nc(-c2ccco2)n1/N=C/c1ccc(Cl)cc1Cl 2.86 nM
CCOP(=O)(c1ccccc1)c1nc(-c2ccccc2C)oc1N1CCCCC1 (centres undefined) 0.42 nM
CSc1nc(Sc2ccccc2)c2ccccc2n1 0.21 nM
C=CCSc1nc2ccccc2n1S(=O)(=O)c1ccc(C)cc1 0.5 nM
C=CCSc1nc2ccccc2c(=O)n1Cc1ccccc1 0.31 nM
CCCC1=C(C(=O)OCC)C(c2cccs2)C(C#N)=C(N)O1 (centres undefined) 0.32 nM
COc1ccc(-n2c(COc3cccc4ccccc34)nnc2SCC(=O)NCc2ccco2)cc1 0.72 nM
CCCCCCn1c(COc2ccccc2F)nnc1SCC(=O)N1c2ccccc2NC(=O)C1(C)C 0.69 nM
CCOC(=O)c1sc2nc(C)nc(N3CCN(c4ncccn4)CC3)c2c1C 0.7 nM
Cc1ccc(C(Sc2ccccc2)C(Cn2cncn2)C(=O)c2ccccc2)cc1 (centres undefined) 0.38 nM
CC(C)c1ccc(/C=N/Nc2cc(N3CCOCC3)nc(N3CCOCC3)n2)cc1 0.21 nM
Clc1ccc(-c2ccc(/C=N/Nc3cc(N4CCOCC4)nc(N4CCOCC4)n3)o2)cc1 0.09 nM
Cc1ccc(-c2cc3ccccc3nc2N2CCOCC2)cc1 0.38 nM
Cc1ccc(-c2nc(P(=O)(c3ccccc3)c3ccccc3)c(N3CCOCC3)o2)cc1 0.39 nM
Cc1cccc(Oc2sc(C(=O)c3ccccc3)c(N)c2C#N)c1 0.48 nM
C[C@H](C(=O)c1ccccc1)[C@@H](c1ccccc1)N1CCOCC1 0.33 nM
Cc1ccc2[nH]c3c(=S)nc[nH]c3c2c1 10.1 nM
CN(C)c1nc(-c2ccccc2)c2cnn(Cc3ccccc3)c2n1 0.17 nM
Cc1cccc(CSc2ncnc3ccccc23)c1 0.37 nM
CC1(c2ccccc2)CC(C)(C)N(C(=O)C2CCCO2)c2ccccc21 (centres undefined) 0.39 nM
CCc1ccc2[nH]c(=O)c(CN(Cc3nnnn3C3CCCC3)C3CCCCC3)cc2c1 0.64 nM
O=C(Nc1ccccc1Oc1ccccc1)c1ccc(Br)o1 0.3 nM
O=C(Nc1ccccc1-c1nc2ccccc2s1)c1ccc(Br)o1 0.41 nM
CCOC(=O)c1cnc2ccc(OCC)cc2c1N(C)Cc1ccccc1 0.07 nM
CCCCOc1ccccc1Cn1c(=O)oc2ccccc21 0.29 nM
CCCOc1ccccc1Cn1c(=O)oc2ccc(C)cc21 0.27 nM
CC(C)NC(=S)N/N=C1\CCCCC1C1CCCCC1 (centres undefined) 0.74 nM
CCN(c1cccc(C)c1)S(=O)(=O)c1ccc2c3c(cccc13)C(=O)N2 0.94 nM
C#CCn1c(S(=O)(=O)Cc2ccc(F)cc2)nc(-c2ccccc2)c1-c1ccccc1 0.37 nM
O=C1COc2ccccc2N1Cc1ccccc1Cl 0.31 nM
CC1(C)OC(c2ccccc2)=C/C(=C/C=Nc2ccccc2)O1 0.33 nM
CCSC1=N/C(=C\c2ccccc2)C(=O)N1c1ccc(OC)cc1 0.92 nM
CCOc1ccc2cc(C#N)c(SCC(=O)NC(C)CC)nc2c1 (centres undefined) 0.8 nM
CC(=O)c1cc(C#N)c(SCc2ccccc2)nc1C 0.51 nM
O=C(O)c1oc(C(=O)O)c(C(=O)O)c1C(=O)O 0.58 nM
C1=C(c2ccccc2)Nc2ccccc2N=C1c1ccccc1 0.4 nM
CSc1nnc(-c2ccc(F)cc2)o1 1.06 nM
COC(=O)CSc1nc(-c2ccccc2)nc2ccccc12 0.22 nM
CCOC(=O)CSc1nc(-c2ccccc2)nc2ccccc12 0.26 nM
C=CCn1c(=O)c2c3c(sc2n2c(Nc4ccc(OC)cc4)nnc12)CCCC3 0.74 nM
CCC(Sc1nc(-c2ccccc2)c(C#N)c(=O)[nH]1)C(=O)Nc1cc(C)on1 (centres undefined) 3.58 nM
Cc1cc2cc(CN(Cc3nnnn3C3CCCCC3)CC3CCCO3)c(=O)[nH]c2cc1C (centres undefined) 0.34 nM
Cc1ccccc1C(=O)Nc1ccccc1Sc1ccccc1 0.45 nM
O=C(Cc1ccc(F)cc1)Nc1ccccc1Sc1ccccc1 0.23 nM
COCCCN(C(=O)c1ccco1)c1nc(-c2cc(OC)ccc2OC)cs1 0.27 nM
CCCCc1nc2sc3c(SCC(=O)NCc4ccco4)ncnc3c2c2c1CCC2 0.59 nM
CCN(CC)C(=O)CN(c1cc2c(cc1OC)oc1ccccc12)S(=O)(=O)c1ccc(C)cc1 0.39 nM
Cc1cc2ccccc2nc1SCC(=O)NC1CCCCC1 1.22 nM
COc1ccc(-c2nc3ccccc3n2Cc2ccccc2)cc1 0.33 nM
COc1ccc(-c2nc3c(c(=O)[nH]c(=O)n3Cc3ccccc3)n2Cc2ccccc2)cc1 0.28 nM
Cc1ccc(S(=O)(=O)Nc2ccc(Cl)cc2C(=O)c2ccc(F)cc2)cc1 1 nM
O=C(/C(=C/O)N=Nc1ccccc1)c1ccc(Cl)cc1 7.05 nM
Cc1ccc(S(=O)(=O)NCC(=O)N(c2ccccc2)C(C(=O)NCc2ccccc2)c2ccco2)cc1 (centres undefined) 0.62 nM
O=C(c1ccco1)N(CCC(c1ccccc1)c1ccco1)Cc1ccc(F)cc1 (centres undefined) 0.84 nM
N#CCCSc1ncnc2c1oc1ccccc12 2.48 nM
CCOC(=O)CC(=O)CSc1ncnc2c1oc1ccccc12 2.96 nM
Cc1cc(=O)oc(C)c1C(=O)OC(C(=O)c1ccccc1)c1ccccc1 (centres undefined) 0.26 nM
Cc1noc(C)c1COC(=O)C(c1ccccc1)c1ccccc1 0.31 nM
COc1ccc2cc(CN(Cc3ccco3)C(c3nnnn3C3CCCCC3)C(C)C)c(=O)[nH]c2c1 (centres undefined) 0.82 nM
COc1ccc2cc3c(N)nn(C(=O)C4CCC(C(C)(C)C)CC4)c3nc2c1 (centres undefined) 0.34 nM
CCc1nnc2n1N=C(c1ccc(-c3cc(Cl)ccc3Cl)o1)CS2 0.42 nM
CCOC(=O)c1c(C=O)c(C)n(Cc2ccc(C)cc2)c1C 0.36 nM
CCOC(=O)c1c(C=O)c(C)n(Cc2ccccc2Cl)c1C 0.46 nM
Cc1cccc(NC(=O)CSc2ncnc3c2oc2ccccc23)c1 8.27 nM
Cc1nc(SCCC(=O)O)c2ccccc2n1 15.1 nM
COc1cc(/C=C/c2ccc3cccc([N+](=O)[O-])c3n2)ccc1OCC(=O)O 4.66 nM
COC(=O)C1C(c2ccccc2)C(C(=O)OCc2ccco2)C1c1ccccc1 (centres undefined) 0.38 nM
Fc1ccc(Sc2nc(-c3ccccc3)nnc2C(F)(F)F)cc1 1.16 nM
CSc1nc(Oc2ccc(F)cc2)c2ccccc2n1 0.42 nM
Cc1ccc(S(=O)(=O)c2c(C)cc(C)nc2N2CCCCC2)cc1 0.31 nM
CC1=C/C(=C(/c2ccc(O)c(C)c2)c2ccccc2C(=O)O)C=CC1=O 0.75 nM
CCOC(=O)c1c(CC(C)C)csc1N 0.39 nM
Cc1cc(Br)c2nc3c(c(C(=O)O)c2c1)CCCCC3 11.9 nM
O=C(O)NCc1ccccc1 (tested in a mixture with another compound) 0.49 nM
CCOc1ccccc1C(=O)Nc1ccccc1-c1ccccc1 0.2 nM
CS(=O)(=O)N(Cc1ccccc1)c1ccccc1C(=O)Nc1ccccc1C(=O)NCc1ccco1 56.6 nM
O=C(N/N=C/c1ccc[nH]1)c1ccccc1OCc1ccccc1Cl 0.27 nM
CCc1cc2cc(C)cc(C)c2nc1SCC(=O)N1CCCC1 0.43 nM
CCOC(=O)Cn1c(=S)[nH]c2c(oc3ccc(Cl)cc32)c1=O 6.72 nM
CCOc1ccc(OCC)c(NC(=O)CN2CCN(c3ccc(C)cc3C)CC2)c1 0.77 nM
C=CCCC1(C)C(=O)N(c2ccccc2)c2ccccc21 (centres undefined) 0.41 nM
CC1Cc2ccccc2N1CC(=O)NC(c1ccccc1)c1ccccc1 (centres undefined) 0.52 nM
Cc1cc(C)n(CCOc2ccc(Cl)cc2Cl)n1 0.34 nM
CCOc1cccc(CNc2ccc(O)cc2)c1OCc1ccc(Cl)cc1 0.78 nM
